Reference: PubChem BioAssay (NCI)
This is part of a sample that, as a whole, favours compounds with a hit. Of some 79,000 tested, about 15% had one in any assay. Active and inactive are the calls of the source. Rule as the data show it: active = growth inhibition above about 70%; inactive = the rest.

Assay: NCI Yeast Anticancer Drug Screen. Data for the rad14 strain (AID 159);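 also: 0% = growth of vehicle-treated control cultures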
Conditions: S. cerevisiae rad14 strain growth inhibition, hits give high values
Experimental: Growth inhibition of yeast strains with defined genetic alterations is measured as a screen for potential anti-cancer activity. Selected strains with alterations in DNA damage repair or cell cycle control were exposed to compounds and growth inhibition was measured relative to vehicle treated controls. The strain used in this assay is rad14

Measured: growth inhibition

O=C1c2ccc3ccccc3c2CCC1N1CCCCC1 (stereo not given)
active: at 33.0 µM 97% | at 100.0 µM 98%
inactive: at 1.2 µM 14% | at 3.7 µM 33% | at 11.0 µM 50%

Cc1c([N+](=O)[O-])oc2ccc3ccccc3c12
inactive: at 1.2 µM 43%
active: at 3.7 µM 84% | at 11.0 µM 86% | at 33.0 µM 96% | at 100.0 µM 93%

O=C1OC2C(O1)C1(Cl)C(Cl)=C(Cl)C2(Cl)C1(Cl)Cl (stereo not given)
inactive: at 1.2 µM -4% | at 3.7 µM -6% | at 11.0 µM -3% | at 33.0 µM -7% | at 100.0 µM -1%

O=C(O)C1C2CCC(C2)C1c1ccccc1 (stereo not given)
inactive: at 1.2 µM 0% | at 3.7 µM 0% | at 11.0 µM -5% | at 33.0 µM -8% | at 100.0 µM 13%

C/C(CCl)=N/NC1=NC(c2ccccc2Cl)P(=O)(NCCCNP2(=O)SC(N/N=C(/C)CCl)=NC2c2ccccc2Cl)S1 (stereo not given)
inactive: at 1.2 µM 0% | at 3.7 µM -1% | at 11.0 µM -4% | at 33.0 µM 2% | at 100.0 µM 5%

CC[C@@]1(O)C(=O)OCc2c1cc1n(c2=O)Cc2cc3c(NC(=O)CN)cccc3nc2-1
inactive: at 1.2 µM 2% | at 3.7 µM -4% | at 11.0 µM 0% | at 33.0 µM -4% | at 100.0 µM -1%

CNC(=O)OCC1C2=C(C(=O)C(C)=C(N)C2=O)N2CC3C(N3C)C12OC (stereo not given)
inactive: at 1.2 µM -18% | at 3.7 µM -9% | at 11.0 µM 0% | at 33.0 µM 14% | at 100.0 µM 46%

O=c1c2ccccc2[se]n1-c1cccnc1
active: at 33.0 µM 89% | at 100.0 µM 84%
inactive: at 1.2 µM -28% | at 3.7 µM 2% | at 11.0 µM 38%
